We go through 38 molecules from the supplement of paper PMC9023506.

Common to all, as to conditions: 10 µM; exposure time: 3 h pre-incubation + 3 h imaging
Assay [1] has as its system Danio rerio larvae (5 dpf). The assay can be described thus: optomotor response to blue moving lines, difference vs DMSO (percentage points (treated minus DMSO)); higher = more of the behaviour than the DMSO vehicle control. Summed up: (§1)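 5-dpf wild-type zebrafish larvae in 96-well ProxiPlates were exposed to library drugs at 10 µM (diluted 1000× from DMSO stocks into egg water). There were 48 larvae per drug, exposed 3 h before and 3 h during imaging at 28.5 °C. Images taken every 6 s covered a 3-h program of rest, moving coloured lines and acoustic pulses, and an ImageJ macro scored movement and upper-half location. Each behaviour score is the treated-group mean minus the DMSO vehicle mean, in percentage points.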

Assay [2] relates to Danio rerio larvae (5 dpf). As to the kind of experiment: optomotor response to fast red moving lines, difference vs DMSO (percentage points (treated minus DMSO)); higher = more of the behaviour than the DMSO vehicle control. Summed up: as §1
The test system of assay [3] is Danio rerio larvae (5 dpf). The assay can be described thus: optomotor response to green moving lines, difference vs DMSO (percentage points (treated minus DMSO)); higher = more of the behaviour than the DMSO vehicle control. Summed up:
as §1

The test system of assay [4] is Danio rerio larvae (5 dpf). As to the kind of experiment: excitability to 1-s acoustic pulses, difference vs DMSO (percentage points (treated minus DMSO)); higher = more of the behaviour than the DMSO vehicle control. The gist of the method: as §1
In assay [5] the test system is Danio rerio larvae (5 dpf). As to the kind of experiment: activity during period 15 (no stimuli), difference vs DMSO (percentage points (treated minus DMSO)); higher = more of the behaviour than the DMSO vehicle control. The gist of the method: as §1
Assay [6] relates to Danio rerio larvae (5 dpf). As to the kind of experiment: startle response to 20-s acoustic pulses, difference vs DMSO (percentage points (treated minus DMSO)); higher = more of the behaviour than the DMSO vehicle control. Summed up:
as §1

Assay [7] concerns Danio rerio larvae (5 dpf). As to the kind of experiment: habituation to 1-s acoustic pulses, difference vs DMSO (percentage points (treated minus DMSO)); higher = more of the behaviour than the DMSO vehicle control. The gist of the method: as §1

SMILES strings stand for the structures. Structures can show the parent of a compound that is named as a salt.

Consider `COC(=O)C1=C(C)NC(C)=C(C(=O)OC(C)C)C1c1cccc2nonc12` (stereo unspecified) [Isradipine], for which, in assay [1], the “optomotor response to blue moving lines” value is -11.3. Moreover, the optomotor response in assay [2] was -16.6.
Consider `Cc1cccc(CN2CCN(C(c3ccccc3)c3ccc(Cl)cc3)CC2)c1` (stereo unspecified) [Meclizine dihydrochloride], for which the “optomotor response to green moving lines” value in assay [3] was -8.55.
Turning to `CN1CC[C@@H](NC(=O)Nc2ccc(C#N)cc2)C[C@@H]1c1nc2ccccc2[nH]1`, the “excitability to 1-s acoustic pulses” value in assay [4] stood at 7.99. Further, the “activity during period 15” value in assay [5] is -0.815. The “optomotor response to blue moving lines” value in assay [1] came to 3.76. Moreover, the optomotor response in assay [2] was -0.171.
In the case of `CCN(Cc1ccncc1)C(=O)C(CO)c1ccccc1` (stereo unspecified) [Tropicamide], in assay [5], the “activity during period 15” value came to 6.31. Besides, in assay [3], the “optomotor response to green moving lines” value was -4.16.
As to `CCCCCCCN(CC)CCCC(O)c1ccc(NS(C)(=O)=O)cc1` (stereo unspecified) [Ibutilide hemifumarate], in assay [6], the “startle response to 20-s acoustic pulses” value was -3.17.
Regarding `Cc1nc(Nc2ncc(C(=O)Nc3c(C)cccc3Cl)s2)cc(N2CCN(CCO)CC2)n1` [Dasatinib], the “startle response to 20-s acoustic pulses” value in assay [6] is 0.79.
As to `CC(C)Nc1cccnc1N1CCN(C(=O)c2cc3cc(NS(C)(=O)=O)ccc3[nH]2)CC1` [Delavirdine mesylate], the “excitability to 1-s acoustic pulses” value in assay [4] was 0.884. Moreover, the “optomotor response to green moving lines” value in assay [3] is -4.7. Also, in assay [2], the optomotor response is -17.
Regarding `Cc1cc(C2CCCCC2)n(O)c(=O)c1` [Ciclopirox], in assay [7], the “habituation to 1-s acoustic pulses” value was 0.443. In assay [5], the “activity during period 15” value amounted to 10.7. Also, in assay [6], the “startle response to 20-s acoustic pulses” value was -9.88.
For the molecule `CCC(C)(C)C(=O)O[C@H]1C[C@@H](C)C=C2C=C[C@H](C)[C@H](CC[C@@H]3C[C@@H](O)CC(=O)O3)[C@H]21` [Simvastatin], in assay [7], the “habituation to 1-s acoustic pulses” value is -1.13. For the same molecule, in assay [4], the “excitability to 1-s acoustic pulses” value amounted to 8.31. In assay [5], the “activity during period 15” value is -3.71. Further, in assay [6], the “startle response to 20-s acoustic pulses” value worked out at 3.9.
Turning to `OCCOCCN1CCN(C2=Nc3ccccc3Sc3ccccc32)CC1` [Quetiapine hemifumarate], in assay [4], the “excitability to 1-s acoustic pulses” value came out at 9.86. In assay [6], the “startle response to 20-s acoustic pulses” value is -1.65. In addition, the optomotor response in assay [2] is -5.91.
With `CN(C)CC/C=C1/c2ccccc2COc2ccc(CC(=O)O)cc21` [Olopatadine hydrochloride], in assay [4], the “excitability to 1-s acoustic pulses” value was 3.92.
`Nc1ccn([C@@H]2O[C@H](CO)[C@@H](O)C2(F)F)c(=O)n1` [Gemcitabine hydrochloride]: the “activity during period 15” value in assay [5] was -1.53. The “startle response to 20-s acoustic pulses” value in assay [6] stood at 3.92.
On to `O=c1[nH]c(=O)n([C@H]2C[C@H](O)[C@@H](CO)O2)cc1C(F)(F)F` [Trifluorothymidine], for which the “excitability to 1-s acoustic pulses” value in assay [4] was found to be 2.88. Moreover, the “startle response to 20-s acoustic pulses” value in assay [6] worked out at 1.37. Besides, the optomotor response in assay [2] was -0.769.
With `Cn1cnc([N+](=O)[O-])c1Sc1ncnc2[nH]cnc12` [Azathioprine], in assay [7], the “habituation to 1-s acoustic pulses” value is -2.96. Further, the “excitability to 1-s acoustic pulses” value in assay [4] is -0.039. Moreover, in assay [3], the “optomotor response to green moving lines” value was -1.06.
`CCOc1nc2cccc(C(=O)O)c2n1Cc1ccc(-c2ccccc2-c2noc(=O)[nH]2)cc1` [Azilsartan]: in assay [5], the “activity during period 15” value came out at 3.86. Further, the “startle response to 20-s acoustic pulses” value in assay [6] is 3.96.
Turning to `O=C1CCc2ccc(OCCCCN3CCN(c4cccc(Cl)c4Cl)CC3)cc2N1` [Aripiprazole], the “habituation to 1-s acoustic pulses” value in assay [7] was -5.72. Also, the “excitability to 1-s acoustic pulses” value in assay [4] turned out to be 16.5.
Consider `CCCCC(=O)N(Cc1ccc(-c2ccccc2-c2nnn[nH]2)cc1)[C@H](C(=O)O)C(C)C` [Valsartan], for which, in assay [3], the “optomotor response to green moving lines” value came out at 4.22. Moreover, in assay [6], the “startle response to 20-s acoustic pulses” value is -0.147. The optomotor response in assay [2] is -0.58.
In the case of `CC[C@H]1OC(=O)[C@H](C)[C@@H](O[C@H]2C[C@@](C)(OC)[C@@H](O)[C@H](C)O2)[C@H](C)[C@@H](O[C@@H]2O[C@H](C)C[C@H](N(C)C)[C@H]2O)[C@](C)(O)C[C@@H](C)CN(C)[C@H](C)[C@@H](O)[C@]1(C)O` [Azithromycin], the “startle response to 20-s acoustic pulses” value in assay [6] was found to be 2.64. Also, the optomotor response in assay [2] was -9.96.
`CC(=O)S[C@@H]1CC2=CC(=O)CC[C@]2(C)[C@H]2CC[C@@]3(C)[C@@H](CC[C@@]34CCC(=O)O4)[C@H]12` [Spironolactone]: the “startle response to 20-s acoustic pulses” value in assay [6] worked out at 1.64.
Take `Cc1nnc(C(C)C)n1C1C[C@H]2CC[C@@H](C1)N2CC[C@H](NC(=O)C1CCC(F)(F)CC1)c1ccccc1` (stereo in doubt) [Maraviroc]: the “startle response to 20-s acoustic pulses” value in assay [6] was -4.61.
On to `CC(=O)O[C@H]1C(=O)[C@@]2(C)[C@H]([C@H](OC(=O)c3ccccc3)[C@]3(O)C[C@H](OC(=O)[C@H](O)[C@@H](NC(=O)c4ccccc4)c4ccccc4)C(C)=C1C3(C)C)[C@]1(OC(C)=O)CO[C@@H]1C[C@@H]2O` [Taxol], for which the “habituation to 1-s acoustic pulses” value in assay [7] was -2.74. Further, the “optomotor response to green moving lines” value in assay [3] is -4.62.
As for `COc1ccc([C@@H]2Sc3ccccc3N(CCN(C)C)C(=O)[C@@H]2OC(C)=O)cc1` [Diltiazem hydrochloride], the optomotor response in assay [2] was -0.971.
With `COc1cc(N)c(Cl)cc1C(=O)NC1CCN(CCCOc2ccc(F)cc2)CC1OC` (stereo unspecified) [Cisapride], the “excitability to 1-s acoustic pulses” value in assay [4] amounted to 16.4. In assay [5], the “activity during period 15” value is -0.757. For the same molecule, the optomotor response in assay [2] is 9.11.
For the molecule `CNC(=O)c1cc(Oc2ccc(NC(=O)Nc3ccc(Cl)c(C(F)(F)F)c3)cc2)ccn1` [Sorafenib], the “excitability to 1-s acoustic pulses” value in assay [4] was 14.4. In assay [3], the “optomotor response to green moving lines” value is -2.72. Moreover, the “startle response to 20-s acoustic pulses” value in assay [6] is -4.57.
`CN1CCN2c3ncccc3Cc3ccccc3C2C1` (stereo unspecified) [Mirtazapine]: the “optomotor response to green moving lines” value in assay [3] is -1.59. The “startle response to 20-s acoustic pulses” value in assay [6] is -5.94.
As to `C[C@H](Cc1cc2c(c(C(N)=O)c1)N(CCCO)CC2)NCCOc1ccccc1OCC(F)(F)F` [Silodosin], the “excitability to 1-s acoustic pulses” value in assay [4] was determined as 21.7. Further, in assay [5], the “activity during period 15” value was -7.59.
Turning to `CCOC(=O)c1ncn2c1CN(C)C(=O)c1cc(F)ccc1-2` [Flumazenil], in assay [7], the “habituation to 1-s acoustic pulses” value was -2.91. In addition, the “excitability to 1-s acoustic pulses” value in assay [4] came to 2.56. Besides, the optomotor response in assay [2] came to 9.89.
As for `N#Cc1ccc(C(c2ccc(C#N)cc2)n2cncn2)cc1` [Letrozole], the “startle response to 20-s acoustic pulses” value in assay [6] was found to be 5.37.
`CC(C)N(CCCCOCC(=O)NS(C)(=O)=O)c1cnc(-c2ccccc2)c(-c2ccccc2)n1` [Selexipag]: the “activity during period 15” value in assay [5] turned out to be 6.35.
As to `CCN(CC)CCNC(=O)c1c(C)[nH]c(/C=C2\C(=O)Nc3ccc(F)cc32)c1C` [Sunitinib malate], in assay [7], the “habituation to 1-s acoustic pulses” value was determined as 4.25. The “activity during period 15” value in assay [5] was -14.6.
Turning to `NS(=O)(=O)c1cc2c(cc1Cl)NC(C1CC3C=CC1C3)NS2(=O)=O` (stereo unspecified) [Cyclothiazide], the “habituation to 1-s acoustic pulses” value in assay [7] worked out at 2.19. In assay [4], the “excitability to 1-s acoustic pulses” value was determined as 0.586. For the same molecule, the optomotor response in assay [2] was -3.47.
On to `Nc1nc2[nH]cc(CCc3ccc(C(=O)N[C@@H](CCC(=O)O)C(=O)O)cc3)c2c(=O)[nH]1` [Pemetrexed], for which, in assay [7], the “habituation to 1-s acoustic pulses” value was -1.43. The “optomotor response to green moving lines” value in assay [3] is 8.22.
As to `COc1cc2nc(N3CCN(C(=O)C4COc5ccccc5O4)CC3)nc(N)c2cc1OC` (stereo unspecified) [Doxazosin mesylate], in assay [7], the “habituation to 1-s acoustic pulses” value is -2.28.
As to `NS(=O)(=O)Cc1noc2ccccc12` [Zonisamide], in assay [7], the “habituation to 1-s acoustic pulses” value is -0.0674. Besides, the “excitability to 1-s acoustic pulses” value in assay [4] was 2.79. Moreover, the “activity during period 15” value in assay [5] was -7.11. In addition, the “startle response to 20-s acoustic pulses” value in assay [6] is 8.21.
In the case of `NS(=O)(=O)c1cc(C(=O)O)c(NCc2ccco2)cc1Cl` [Furosemide], the “activity during period 15” value in assay [5] was 9.33.
Take `COc1ccc(-c2ccc3cc(C(=O)O)ccc3c2)cc1C12CC3CC(CC(C3)C1)C2` [Adapalene]: in assay [6], the “startle response to 20-s acoustic pulses” value stood at 0.11.
Consider `Nc1ncn([C@@H]2O[C@H](CO)[C@@H](O)[C@H]2O)c(=O)n1` [5-Azacytidine], for which, in assay [7], the “habituation to 1-s acoustic pulses” value came to 0.737. The “optomotor response to green moving lines” value in assay [3] was found to be 1.33. Also, in assay [6], the “startle response to 20-s acoustic pulses” value turned out to be 2.64.
As for `COc1ccccc1Oc1c(NS(=O)(=O)c2ccc(C(C)(C)C)cc2)nc(-c2ncccn2)nc1OCCO` [Bosentan], the “excitability to 1-s acoustic pulses” value in assay [4] is -1.1. Moreover, in assay [2], the optomotor response is 0.298.
